Experimental findings from PubChem BioAssay (NCI) are described below.

Structures are written as SMILES. The panel holds about 79,000 compounds, 15% with a hit somewhere; the sample as a whole holds those more often. Unmarked numbers belong to inactive results. Activity calls are given as the source filed them. Rule as the data show it: active = growth inhibition above about 70%; inactive = the rest.

Experiment [1] is described as follows: NCI Yeast Anticancer Drug Screen. Data for the rad50 strain (AID 155).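 Also: 0% = growth of vehicle-only cultures of the same strain.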 The note with it: S. cerevisiae rad50 strain growth inhibition, stronger effect = higher value. In a few lines: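 A DNA repair-deficient yeast mutant serves as the test organism; compound-induced growth inhibition is calculated against vehicle-treated cells.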
The nature of experiment [2]: NCI Yeast Anticancer Drug Screen. Data for the mec2-1 strain (AID 157). The note with it: S. cerevisiae mec2-1 strain, stronger effect = higher value. In a few lines:
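Mutant yeast (mec2-1) grown with compound; growth inhibition relative to vehicle control reported.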

Experiment [3] is described as follows: NCI Yeast Anticancer Drug Screen. Data for the sgs1 mgt1 strain (AID 161).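 Also: 0% = growth of cultures given vehicle only.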 The note with it: S. cerevisiae sgs1 mgt1 strain, stronger effect = higher value. In a few lines: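 Growth of a repair-deficient yeast mutant was monitored after compound treatment and expressed as inhibition relative to vehicle-treated cultures.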
The nature of experiment [4]: NCI Yeast Anticancer Drug Screen. Data for the cln2 rad14 strain (AID 165).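 Also: 0% = growth equal to vehicle treated cultures.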 The settings on record: S. cerevisiae cln2 rad14 strain, stronger effect = higher value. Summed up:
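Readout is yeast growth inhibition versus vehicle-treated controls, using a strain with cln2 and rad14 alterations exposed to compound.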

A short description of experiment [5]: NCI Yeast Anticancer Drug Screen. Data for the bub3 strain (AID 167). The settings on record: S. cerevisiae bub3 mutant strain, stronger effect = higher value. In a few lines: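 Inhibition values come from growth of compound-treated mutant yeast normalised to vehicle-treated controls.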
Experiment [6] in a line: NCI Yeast Anticancer Drug Screen. Data for the mlh1 rad18 strain (AID 175). The note with it: S. cerevisiae mlh1 rad18 strain growth inhibition, stronger effect = higher value. Summed up:
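Genetically defined yeast (DNA repair-deficient) exposed to compounds; growth inhibition determined relative to vehicle.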

Where [7] appears, read: at 5.0 µM (retest, dose inferred, filed as 0.5).
Setting [8] is: at 50.0 µM (retest, dose inferred, filed as 5.0).

For `Cc1ccc(N2C(=O)CSC2=S)cc1Br`, the growth inhibition in experiment [1] (setting [7]) is 7%; in experiment [1] (setting [8]), 46%; in experiment [1] (at 50.0 µM) it was 95.1% (active); in experiment [2] (setting [7]), 3%; in experiment [2] (setting [8]), 11%; in experiment [2] (at 50.0 µM), 93% (active). The growth inhibition is 4% in experiment [3] (setting [7]); 49% in experiment [3] (setting [8]); 94.9% (active) in experiment [3] (at 50.0 µM); -1% in experiment [4] (setting [7]); -11% in experiment [4] (setting [8]); 31.9% in experiment [4] (at 50.0 µM). Also, the growth inhibition in experiment [5] (setting [7]) was -2%; in experiment [5] (setting [8]), 24%; in experiment [5] (at 50.0 µM), 77.5% (active); in experiment [6] (setting [7]) it was 3%; in experiment [6] (setting [8]) it was 64%; in experiment [6] (at 50.0 µM), 95.2% (active).
As to `CCCCCCCCCCCC(=O)OCC1CO1` (configuration not stated), the growth inhibition is -6% in experiment [1] (setting [7]); -26% in experiment [1] (setting [8]); -11.7% in experiment [1] (at 50.0 µM); -13% in experiment [2] (setting [7]); -8% in experiment [2] (setting [8]); -4.65% in experiment [2] (at 50.0 µM). The growth inhibition in experiment [3] (setting [7]) was 6%; in experiment [3] (setting [8]) it was 1%; in experiment [3] (at 50.0 µM), 24.6%; in experiment [4] (setting [7]), 29%; in experiment [4] (setting [8]), -55%; in experiment [4] (at 50.0 µM), 34%. In addition, the growth inhibition in experiment [5] (setting [7]) is 9%; in experiment [5] (setting [8]) it was -44%; in experiment [5] (at 50.0 µM), -6.5%; in experiment [6] (setting [7]), -16%; in experiment [6] (setting [8]) it was 3%; in experiment [6] (at 50.0 µM), -11.4%.
`COC1=CC2=CCC3C(CCC4(C)C(C(C)=O)CCC34)C2(C)CC1` (configuration not stated): the growth inhibition is -8% in experiment [1] (setting [7]); 5% in experiment [1] (setting [8]); 42.5% in experiment [1] (at 50.0 µM); -7% in experiment [2] (setting [7]); 4% in experiment [2] (setting [8]); 13% in experiment [2] (at 50.0 µM). For the same molecule, the growth inhibition in experiment [3] (setting [7]) was -1%; in experiment [3] (setting [8]), 40%; in experiment [3] (at 50.0 µM) it was 49%; in experiment [4] (setting [7]), -2%; in experiment [4] (setting [8]), 14%; in experiment [4] (at 50.0 µM), 0.75%. The growth inhibition in experiment [5] (setting [7]) is -17%; in experiment [5] (setting [8]) it was -5%; in experiment [5] (at 50.0 µM), 47.6%; in experiment [6] (setting [7]), -12%; in experiment [6] (setting [8]), -2%; in experiment [6] (at 50.0 µM) it was 51.1%.
Consider `Cc1ccccc1P(=O)(c1ccccc1C)c1ccccc1C`, for which the growth inhibition in experiment [1] (setting [7]) is 16%; in experiment [1] (setting [8]), 31%; in experiment [1] (at 50.0 µM) it was 0.55%; in experiment [2] (setting [7]), 16%; in experiment [2] (setting [8]) it was 28%; in experiment [2] (at 50.0 µM), 12.9%. Moreover, the growth inhibition in experiment [3] (setting [7]) is 10%; in experiment [3] (setting [8]), 42%; in experiment [3] (at 50.0 µM) it was 13.1%; in experiment [4] (setting [7]) it was 11%; in experiment [4] (setting [8]), 51%; in experiment [4] (at 50.0 µM) it was 32.6%. The growth inhibition in experiment [5] (setting [7]) is 24%; in experiment [5] (setting [8]) it was 24%; in experiment [5] (at 50.0 µM), 32.5%; in experiment [6] (setting [7]), 15%; in experiment [6] (setting [8]), 45%; in experiment [6] (at 50.0 µM) it was 4.35%.
Regarding `C/C(=N\N=C(N)N)c1ccc2c(c1)Cc1cc(/C(C)=N/N=C(N)N)ccc1-2`, the growth inhibition is 42% in experiment [1] (setting [7]); 98% (active) in experiment [1] (setting [8]); 87.8% (active) in experiment [1] (at 50.0 µM); 40% in experiment [2] (setting [7]); 99% (active) in experiment [2] (setting [8]); 88.8% (active) in experiment [2] (at 50.0 µM). In addition, the growth inhibition in experiment [3] (setting [7]) was 39%; in experiment [3] (setting [8]), 99% (active); in experiment [3] (at 50.0 µM), 84.7% (active); in experiment [4] (setting [7]) it was 43%; in experiment [4] (setting [8]), 99% (active); in experiment [4] (at 50.0 µM), 87.2% (active). The growth inhibition in experiment [5] (setting [7]) was 52%; in experiment [5] (setting [8]) it was 98% (active); in experiment [5] (at 50.0 µM), 83.3% (active); in experiment [6] (setting [7]), 54%; in experiment [6] (setting [8]) it was 98% (active); in experiment [6] (at 50.0 µM) it was 90% (active).
As for `Cc1cccc(/C=N\OCCc2ccccc2)n1`, the growth inhibition in experiment [1] (setting [7]) is 0%; in experiment [1] (setting [8]), 85% (active); in experiment [1] (at 50.0 µM), -3.05%; in experiment [2] (setting [7]), -6%; in experiment [2] (setting [8]) it was 53%; in experiment [2] (at 50.0 µM), 80.2% (active). Further, the growth inhibition in experiment [3] (setting [7]) is 1%; in experiment [3] (setting [8]), 84% (active); in experiment [3] (at 50.0 µM), 16.6%; in experiment [4] (setting [7]), -14%; in experiment [4] (setting [8]), 21%; in experiment [4] (at 50.0 µM), -14.1%. Besides, the growth inhibition in experiment [5] (setting [7]) was 2%; in experiment [5] (setting [8]), 94% (active); in experiment [5] (at 50.0 µM), 47.7%; in experiment [6] (setting [7]), -2%; in experiment [6] (setting [8]), 88% (active); in experiment [6] (at 50.0 µM) it was 32.8%.
As to `CN1C/C(=C\c2ccc(Cl)cc2)C(=O)/C(=C/c2ccc(Cl)cc2)C1`, the growth inhibition in experiment [1] (setting [7]) is 78% (active); in experiment [1] (setting [8]), 98% (active); in experiment [1] (at 50.0 µM) it was 87.2% (active); in experiment [2] (setting [7]) it was 73% (active); in experiment [2] (setting [8]), 99% (active); in experiment [2] (at 50.0 µM) it was 88.5% (active). Moreover, the growth inhibition in experiment [3] (setting [7]) was 79% (active); in experiment [3] (setting [8]), 99% (active); in experiment [3] (at 50.0 µM), 91% (active); in experiment [4] (setting [7]), 78% (active); in experiment [4] (setting [8]) it was 97% (active); in experiment [4] (at 50.0 µM), 88% (active). Moreover, the growth inhibition is 84% (active) in experiment [5] (setting [7]); 97% (active) in experiment [5] (setting [8]); 87.8% (active) in experiment [5] (at 50.0 µM); 83% (active) in experiment [6] (setting [7]); 98% (active) in experiment [6] (setting [8]); 85.2% (active) in experiment [6] (at 50.0 µM).
On to `O=C1C(c2c[nH]c3ccccc23)=Nc2ccc(Br)cc21`, for which the growth inhibition was 19% in experiment [1] (setting [7]); 33% in experiment [1] (setting [8]); 86.8% (active) in experiment [1] (at 50.0 µM); 26% in experiment [2] (setting [7]); 35% in experiment [2] (setting [8]); 61.4% in experiment [2] (at 50.0 µM). Moreover, the growth inhibition is 25% in experiment [3] (setting [7]); 29% in experiment [3] (setting [8]); 73% (active) in experiment [3] (at 50.0 µM); 15% in experiment [4] (setting [7]); 34% in experiment [4] (setting [8]); 53.5% in experiment [4] (at 50.0 µM). In addition, the growth inhibition in experiment [5] (setting [7]) was 45%; in experiment [5] (setting [8]), 53%; in experiment [5] (at 50.0 µM), 90% (active); in experiment [6] (setting [7]), 24%; in experiment [6] (setting [8]), 35%; in experiment [6] (at 50.0 µM), 83.7% (active).
Take `O=C(O)CCC(c1ccccc1)(c1ccccc1)c1ccccc1`: the growth inhibition is 66% in experiment [1] (setting [7]); 99% (active) in experiment [1] (setting [8]); 99.5% (active) in experiment [1] (at 50.0 µM); 53% in experiment [2] (setting [7]); 100% (active) in experiment [2] (setting [8]); 99.7% (active) in experiment [2] (at 50.0 µM). Further, the growth inhibition was 54% in experiment [3] (setting [7]); 99% (active) in experiment [3] (setting [8]); 98.9% (active) in experiment [3] (at 50.0 µM); -59% in experiment [4] (setting [7]); 99% (active) in experiment [4] (setting [8]); 99% (active) in experiment [4] (at 50.0 µM). Moreover, the growth inhibition in experiment [5] (setting [7]) was 80% (active); in experiment [5] (setting [8]) it was -50%; in experiment [5] (at 50.0 µM) it was 99.5% (active); in experiment [6] (setting [7]), 64%; in experiment [6] (setting [8]) it was 99% (active); in experiment [6] (at 50.0 µM), 99.2% (active).
